Data taken from PubChem BioAssay (EPA / NIEHS).
Calls of active or inactive are those of the source. Rule for the calls: active = hit-call score of the fitted dose curve at least 0.9, where 1 is the maximum; inactive = score below 0.9.

Assays:
Details in all cases: mRNA level, 48 h; actives raise or lower the signal
[1] = read-out: matrix metalloproteinase-3 (MMP3), MMP3 (gene 4314); assay: LTEA_HepaRG_MMP3: Life Technologies and Expression Analysis (LTEA) Assay for matrix metalloproteinase-3 (MMP3) using HepaRG (AID 2283519)
Summary of the method: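 Differentiated human HepaRG cells, plated 48 h on collagen I, were exposed in duplicate for 48 h in serum-free induction medium to eight half-log concentrations up to 100 uM in 0.5% DMSO. MMP3 mRNA was quantified by TaqMan qRT-PCR, normalised to ACTB, GAPDH and POLR2A.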

[2] = read-out: Paternally Expressed 10 (PEG10), PEG10 (gene 23089); assay: LTEA_HepaRG_PEG10: Life Technologies and Expression Analysis (LTEA) Assay for Paternally Expressed 10 (PEG10) using HepaRG (AID 2283520)
Summary of the method: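 Differentiated HepaRG cells, plated 48 h then switched to serum-free induction medium, were exposed in duplicate for 48 h to eight half-log concentrations topping at 100 uM in 0.5% DMSO. PEG10 mRNA was quantified by TaqMan qRT-PCR, normalised to ACTB, GAPDH and POLR2A.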

[3] = read-out: Protein phosphatase 2A (PPP2R4), PTPA (gene 5524); assay: LTEA_HepaRG_PPP2R4: Life Technologies and Expression Analysis (LTEA) Assay for Protein phosphatase 2A (PPP2R4) using HepaRG (AID 2283522)
Summary of the method: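 Differentiated HepaRG cells in serum-free induction medium were exposed in duplicate for 48 h to eight concentrations, top 100 uM with half-log dilutions, in 0.5% DMSO. PPP2R4 mRNA was quantified by TaqMan qRT-PCR, normalized to ACTB, GAPDH and POLR2A.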

[4] = read-out: Phosphatase and tensin (PTEN), PTEN (gene 5728); assay: LTEA_HepaRG_PTEN: Life Technologies and Expression Analysis (LTEA) Assay for Phosphatase and tensin (PTEN) using HepaRG (AID 2283523)
Summary of the method: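 Differentiated human HepaRG cells, plated 48 h then switched to serum-free induction medium, were exposed in duplicate for 48 h to eight half-log concentrations up to 100 uM in 0.5% DMSO. PTEN mRNA measured by TaqMan qRT-PCR, normalized to ACTB/GAPDH/POLR2A, bidirectional fit versus DMSO.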

[5] = read-out: solute carrier (SLC22A1), SLC22A1 (gene 6580); assay: LTEA_HepaRG_SLC22A1: Life Technologies and Expression Analysis (LTEA) Assay for solute carrier (SLC22A1) using HepaRG (AID 2283524)
Summary of the method: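 Human HepaRG cells were plated 48 h, switched to serum-free induction medium, then exposed in duplicate for 48 h to 8-point half-log series from 100 uM in 0.5% DMSO. SLC22A1 mRNA measured by qRT-PCR, normalized to ACTB/GAPDH/POLR2A, fitted bidirectionally versus DMSO.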

[6] = read-out: Pyruvate Dehydrogenase Kinase 4 (PDK4), PDK4 (gene 5166); assay: LTEA_HepaRG_PDK4: Life Technologies and Expression Analysis (LTEA) Assay for Pyruvate Dehydrogenase Kinase 4 (PDK4) using HepaRG (AID 2283525)
Summary of the method: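 Differentiated human HepaRG cells, pre-cultured 48 h, were exposed in duplicate for 48 h in serum-free induction medium to eight half-log concentrations up to 100 uM in 0.5% DMSO. PDK4 mRNA was quantified by qRT-PCR, normalized to ACTB, GAPDH and POLR2A, bidirectional fitting versus DMSO.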

[7] = read-out: NAD(P)H dehydrogenase [quinone] 1 (NQO1), NQO1 (gene 1728); assay: LTEA_HepaRG_NQO1: Life Technologies and Expression Analysis (LTEA) Assay for NAD(P)H dehydrogenase [quinone] 1 (NQO1) using HepaRG (AID 2283526)
Summary of the method: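 Differentiated HepaRG cells, plated 48 h and then switched to serum-free induction medium, were exposed in duplicate for 48 h to 8-point half-log concentrations up to 100 uM in 0.5% DMSO. mRNA measured by qRT-PCR, normalized to ACTB, GAPDH, POLR2A; bidirectional fit versus DMSO.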

[8] = read-out: Nuclear factor erythroid 2-related factor 2 (Homo sapiens) (UniProt Q16236); assay: LTEA_HepaRG_NFE2L2: Life Technologies and Expression Analysis (LTEA) Assay for Nuclear factor erythroid 2-related factor 2 (NFE2L2) Transcription Factor using HepaRG (AID 2283527);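 note: TaqMan qRT-PCR transcript level normalised to ACTB GAPDH and POLR2A housekeeping genes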
Summary of the method: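 Differentiated human HepaRG cells in serum-free induction medium were exposed for 48 h to eight concentrations (top 100 uM, half-log dilutions, 0.5% DMSO), in duplicate. NFE2L2 mRNA was quantified by TaqMan qRT-PCR, normalized to ACTB, GAPDH and POLR2A, with bidirectional fitting versus DMSO.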

[9] = read-out: succinate dehydrogenase complex iron sulfur subunit B (SDHB), SDHB (gene 6390); assay: LTEA_HepaRG_SDHB: Life Technologies and Expression Analysis (LTEA) Assay for succinate dehydrogenase complex iron sulfur subunit B (SDHB) using HepaRG (AID 2283528)
Summary of the method: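 A human HepaRG culture in serum-free induction medium received test chemicals for 48 h over an eight-point range capped at 100 uM. SDHB expression change was quantified by qRT-PCR.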

[10] = read-out: Signal transducer and activator of transcription 3 (Homo sapiens) (UniProt P40763); assay: LTEA_HepaRG_STAT3: Life Technologies and Expression Analysis (LTEA) Assay for Signal transducer and activator of transcription (STAT3) using HepaRG (AID 2283529)
Summary of the method: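 Differentiated human HepaRG cells in serum-free induction medium were exposed in duplicate for 48 h to eight half-log concentrations up to 100 uM in 0.5% DMSO. STAT3 mRNA was quantified by TaqMan qRT-PCR, normalized to ACTB, GAPDH and POLR2A, and fitted bidirectionally against DMSO.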

[11] = read-out: solute carrier (SLCO1B1), SLCO1B1 (gene 10599); assay: LTEA_HepaRG_SLCO1B1: Life Technologies and Expression Analysis (LTEA) Assay for solute carrier (SLCO1B1) using HepaRG (AID 2283530)
Summary of the method: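 Gain or loss of SLCO1B1 mRNA is fitted against the 0.5% DMSO vehicle in human HepaRG liver cells treated 48 h at up to 100 uM in half-log steps. Expression comes from qRT-PCR normalized to endogenous controls.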

[12] = read-out: sulfotransferase 2A1 (SULT2A1), SULT2A1 (gene 6822); assay: LTEA_HepaRG_SULT2A1: Life Technologies and Expression Analysis (LTEA) Assay for sulfotransferase 2A1 (SULT2A1) using HepaRG (AID 2283531)
Summary of the method: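 Cells were plated and cultured 48 h, switched to serum-free induction medium, then dosed in duplicate for 48 h (8 concentrations, max 100 uM). RNA was isolated and SULT2A1 expression measured by qRT-PCR; gain or loss of signal fitted relative to DMSO.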

[13] = read-out: Transforming Growth Factor (TGFA), TGFA (gene 7039); assay: LTEA_HepaRG_TGFA: Life Technologies and Expression Analysis (LTEA) Assay for Transforming Growth Factor (TGFA) using HepaRG (AID 2283532)
Summary of the method: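 Differentiated human HepaRG cells, plated 48 h then switched to serum-free induction medium, were exposed in duplicate for 48 h to 8-point half-log series from 100 uM in 0.5% DMSO. TGFA mRNA measured by qRT-PCR, normalized to ACTB/GAPDH/POLR2A, bidirectional fit versus DMSO.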

[14] = read-out: Transforming Growth Factor (TGFB1), TGFB1 (gene 7040); assay: LTEA_HepaRG_TGFB1: Life Technologies and Expression Analysis (LTEA) Assay for Transforming Growth Factor (TGFB1) Transporter using HepaRG (AID 2283533)
Summary of the method: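 Expression change of TGFB1 in human HepaRG cells is measured after a 48 h chemical exposure, up to 100 uM in 0.5% DMSO vehicle. Curves are fitted in both directions relative to the DMSO baseline.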

[15] = read-out: Tumor necrosis factor receptor 1 (TNFRSF1A), TNFRSF1A (gene 7132); assay: LTEA_HepaRG_TNFRSF1A: Life Technologies and Expression Analysis (LTEA) Assay for Tumor necrosis factor receptor 1 (TNFRSF1A) using HepaRG (AID 2283535)
Summary of the method: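 Expression of TNFRSF1A in human HepaRG liver cells was measured by qRT-PCR 48 h after chemical dosing (maximum 100 uM). Bidirectional curve fitting used 0.5% DMSO as baseline.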

[16] = read-out: Thyroid Hormone Responsive (THRSP), THRSP (gene 7069); assay: LTEA_HepaRG_THRSP: Life Technologies and Expression Analysis (LTEA) Assay for Thyroid Hormone Responsive (THRSP) using HepaRG (AID 2283536)
Summary of the method: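 Differentiated human HepaRG cells were exposed in duplicate for 48 h in serum-free induction medium to eight concentrations (top 100 uM, half-log steps, 0.5% DMSO). Expression was quantified by TaqMan qRT-PCR, normalized to ACTB, GAPDH and POLR2A, with bidirectional fitting against DMSO.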

[17] = read-out: Cellular tumor antigen p53 (Homo sapiens) (UniProt P04637); assay: LTEA_HepaRG_TP53: Life Technologies and Expression Analysis (LTEA) Assay for Tumor Protein P53 (TP53) using HepaRG (AID 2283537)
Summary of the method: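 Gain or loss of TP53 mRNA signal is scored relative to 0.5% DMSO after 48 h chemical treatment of HepaRG liver cells, tested in duplicate at eight half-log concentrations up to 100 uM.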

[18] = read-out: UDP glucuronosyltransferase (UGT1A1), UGT1A1 (gene 54658); assay: LTEA_HepaRG_UGT1A1: Life Technologies and Expression Analysis (LTEA) Assay for UDP glucuronosyltransferase (UGT1A1) using HepaRG (AID 2283538)
Summary of the method: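 Differentiated human HepaRG cells in serum-free induction medium were exposed in duplicate for 48 h to eight half-log concentrations up to 100 uM in 0.5% DMSO. UGT1A1 mRNA was quantified by TaqMan qRT-PCR, normalized to ACTB, GAPDH and POLR2A, and fitted bidirectionally against DMSO.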

[19] = read-out: Nuclear factor NF-kappa-B p105 subunit (Homo sapiens) (UniProt P19838); assay: LTEA_HepaRG_NFKB1: Life Technologies and Expression Analysis (LTEA) Assay for Nuclear Factor Kappa B Subunit 1 (NFKB1) using HepaRG (AID 2283521);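 note: TaqMan qRT-PCR transcript normalised to ACTB GAPDH and POLR2A housekeeping genes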
Summary of the method: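 Human HepaRG cells receive eight half-log concentrations, highest 100 uM, for 48 h. NFKB1 expression is then quantified by qRT-PCR and analysed for up- or down-regulation relative to 0.5% DMSO vehicle.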

Measured: AC50

Chain of Signal transducer and activator of transcription 3 (Homo sapiens) (P40763 whole entry, looked up): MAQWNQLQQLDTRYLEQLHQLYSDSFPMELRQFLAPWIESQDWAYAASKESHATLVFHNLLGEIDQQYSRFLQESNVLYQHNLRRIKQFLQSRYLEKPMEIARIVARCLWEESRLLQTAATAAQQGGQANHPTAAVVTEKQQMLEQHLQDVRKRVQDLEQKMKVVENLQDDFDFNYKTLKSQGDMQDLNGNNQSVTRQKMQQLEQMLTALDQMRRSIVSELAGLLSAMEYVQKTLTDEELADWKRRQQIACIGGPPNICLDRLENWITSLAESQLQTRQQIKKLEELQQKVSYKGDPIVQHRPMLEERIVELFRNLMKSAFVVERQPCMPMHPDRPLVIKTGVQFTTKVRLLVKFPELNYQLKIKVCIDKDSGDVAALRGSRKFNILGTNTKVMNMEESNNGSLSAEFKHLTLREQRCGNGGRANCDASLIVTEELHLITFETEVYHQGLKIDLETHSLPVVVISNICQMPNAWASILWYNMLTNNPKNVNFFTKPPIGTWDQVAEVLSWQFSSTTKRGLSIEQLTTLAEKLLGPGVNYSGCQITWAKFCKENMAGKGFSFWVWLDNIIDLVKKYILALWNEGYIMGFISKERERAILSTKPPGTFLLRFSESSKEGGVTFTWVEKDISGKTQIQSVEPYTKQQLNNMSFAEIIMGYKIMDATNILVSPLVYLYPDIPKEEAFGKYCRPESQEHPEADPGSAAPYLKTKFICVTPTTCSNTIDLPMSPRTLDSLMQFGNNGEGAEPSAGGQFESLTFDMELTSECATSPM
Chain of Nuclear factor erythroid 2-related factor 2 (Homo sapiens) (Q16236 whole entry, looked up): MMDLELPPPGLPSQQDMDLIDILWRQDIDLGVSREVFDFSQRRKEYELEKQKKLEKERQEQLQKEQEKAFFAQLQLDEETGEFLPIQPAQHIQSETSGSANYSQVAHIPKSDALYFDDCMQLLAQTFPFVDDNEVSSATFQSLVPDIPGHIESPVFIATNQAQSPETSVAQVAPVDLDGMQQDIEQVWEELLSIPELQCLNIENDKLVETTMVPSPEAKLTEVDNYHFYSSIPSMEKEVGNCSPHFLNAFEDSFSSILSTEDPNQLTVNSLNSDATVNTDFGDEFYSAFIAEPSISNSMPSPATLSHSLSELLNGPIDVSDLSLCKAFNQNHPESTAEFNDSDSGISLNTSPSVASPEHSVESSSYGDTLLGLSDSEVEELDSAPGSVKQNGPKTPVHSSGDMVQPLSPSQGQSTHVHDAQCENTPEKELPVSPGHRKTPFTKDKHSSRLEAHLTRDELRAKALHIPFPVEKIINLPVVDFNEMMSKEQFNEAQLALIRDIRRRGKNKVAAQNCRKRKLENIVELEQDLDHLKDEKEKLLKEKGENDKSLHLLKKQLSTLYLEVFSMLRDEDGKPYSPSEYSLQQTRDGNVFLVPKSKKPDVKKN
Chain of Cellular tumor antigen p53 (Homo sapiens) (P04637 whole entry, looked up): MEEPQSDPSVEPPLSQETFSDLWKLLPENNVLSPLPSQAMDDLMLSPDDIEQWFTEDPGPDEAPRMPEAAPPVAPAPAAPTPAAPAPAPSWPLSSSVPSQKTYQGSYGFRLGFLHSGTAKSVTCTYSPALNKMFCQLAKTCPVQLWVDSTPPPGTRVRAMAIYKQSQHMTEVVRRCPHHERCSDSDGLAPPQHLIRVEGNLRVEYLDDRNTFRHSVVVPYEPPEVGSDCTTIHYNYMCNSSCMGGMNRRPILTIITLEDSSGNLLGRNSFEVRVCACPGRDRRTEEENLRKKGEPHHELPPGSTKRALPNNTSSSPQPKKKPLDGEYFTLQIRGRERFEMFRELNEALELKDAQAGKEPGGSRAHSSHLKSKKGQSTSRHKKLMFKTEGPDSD
Chain of Nuclear factor NF-kappa-B p105 subunit (Homo sapiens) (P19838 whole entry, looked up): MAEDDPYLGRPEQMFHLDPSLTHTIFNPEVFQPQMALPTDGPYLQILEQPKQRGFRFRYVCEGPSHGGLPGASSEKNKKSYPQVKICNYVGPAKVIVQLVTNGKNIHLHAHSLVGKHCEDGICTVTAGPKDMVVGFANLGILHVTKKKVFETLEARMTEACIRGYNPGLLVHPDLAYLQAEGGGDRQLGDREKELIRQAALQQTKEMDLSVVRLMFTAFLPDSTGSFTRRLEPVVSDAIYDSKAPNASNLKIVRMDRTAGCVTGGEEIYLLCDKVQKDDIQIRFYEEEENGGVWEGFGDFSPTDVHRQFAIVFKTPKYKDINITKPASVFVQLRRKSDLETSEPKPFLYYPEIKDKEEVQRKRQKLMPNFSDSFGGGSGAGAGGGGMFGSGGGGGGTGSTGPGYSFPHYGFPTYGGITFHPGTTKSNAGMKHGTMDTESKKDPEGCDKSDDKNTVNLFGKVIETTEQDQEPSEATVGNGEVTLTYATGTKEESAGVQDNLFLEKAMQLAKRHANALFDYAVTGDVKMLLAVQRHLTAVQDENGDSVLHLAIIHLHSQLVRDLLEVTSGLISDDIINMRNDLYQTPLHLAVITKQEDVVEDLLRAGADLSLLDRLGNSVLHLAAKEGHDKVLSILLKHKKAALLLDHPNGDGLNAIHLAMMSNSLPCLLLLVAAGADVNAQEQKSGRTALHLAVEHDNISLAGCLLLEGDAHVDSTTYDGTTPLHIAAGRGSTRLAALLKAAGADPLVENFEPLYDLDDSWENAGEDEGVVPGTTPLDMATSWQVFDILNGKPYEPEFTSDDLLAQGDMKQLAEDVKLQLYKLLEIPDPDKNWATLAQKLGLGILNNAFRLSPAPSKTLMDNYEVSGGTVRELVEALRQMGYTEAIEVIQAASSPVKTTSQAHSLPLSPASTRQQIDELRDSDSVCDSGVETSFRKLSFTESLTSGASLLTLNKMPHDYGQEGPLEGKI

CC(C)C1(C)N=C(c2ncccc2C(=O)O)NC1=O (stereo unspecified)
not listed: [19]
inactive: all other assays above

CS(=O)(=O)c1ccc(C(=O)C2C(=O)CCCC2=O)c([N+](=O)[O-])c1
inactive: all assays above

CCN(CC)C(=O)C(C)Oc1cccc2ccccc12 (stereo unspecified)
active: [1] 76.2 µM | [2] 76.5 µM | [5] 70.1 µM
not listed: [18] | [19]
inactive: all other assays above

CSC(=O)c1c(C(F)F)nc(C(F)(F)F)c(C(=O)SC)c1CC(C)C
active: [5] 90 µM | [6] 33.8 µM | [10] 49.8 µM | [18] 11.7 µM
not listed: [19]
inactive: all other assays above

CCCN(CC)CC1COC2(CCC(C(C)(C)C)CC2)O1 (stereo unspecified)
active: [16] 0.319 µM
inactive: all other assays above
